Source: PubChem
A549 tox – Nrf2 qHTS screen for inhibitors: counterscreen for cytotoxicity; Potency, µM (series often up to 46 µM), for inactives: at the top dose activity change, negative = cytotoxicity, most hits filed as inhibitors; A549 ARE-Fluc cells, CellTiter-Fluor viability, 18-24 h; 0.16% of 390,000 active; note: potency is the fitted concentration of half-maximal effect
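A549 ARE_Fluc cells in 5% FBS OPTI-MEM were exposed to compounds in concentration-response for 18-24 h at 37 deg C. Viability was read by CellTiter-Fluor fluorescence (Ex 405/Em 525) after 30 min, before the luciferase read.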
Nrf2 inh – Nrf2 qHTS screen for inhibitors; 2.1% of 360,000 active; AID 504444, 2011; A549 ARE-Fluc reporter, luciferase luminescence, 18-24 h; Potency, µM (top dose mostly 46 µM), inactives show at the highest dose activity change, negative = inhibition, actives largely listed as inhibitors; note: potency is the fitted concentration of half-maximal effect; nearly all actives have a fitted effect of over 60% in size
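Two sequential reads on A549 ARE_Fluc cells exposed to compound for 18-24 h: a CellTiter-Fluor fluorescence read for viability, then a luciferase luminescence read for Nrf2/ARE activity.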
KB-V1 MDR tox – qHTS assay for MDR1-selective chemotherapeutics: Primary screen using the drug-selected MDR subline cells KB-V1 | KB-V1 MDR cells viability, CellTiter-Glo, 72 h | Potency, µM (doses to about 46.1 µM), hits mostly cytotoxic | 3.4% of 400,000 active; note: potency is the fitted concentration of half-maximal effect; nearly all actives have a fitted effect of over 60% in size
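Cells of the MDR subline KB-V1 are plated, dosed with compound at multiple concentrations, and incubated 72 h at 37 degrees C; CellTiter-Glo is then added and luminescence read after 10 min.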
PI4K2A inh – qHTS for small molecular inhibitors of PI4K2A; purified PI4K2A, ADP-Glo luminescence, 1 h; stronger effect = lower value; activity change, negative = inhibition, % at 76.9 µM; 0.13% of 420,000 active; AID 1346378, 2018; in the data active = activity change below about -50%; inconclusive = mostly about -30% to -49%;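 note: -100% = wells without enzyme as full effect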
Target sequence (Q9BTU6 whole entry, looked up): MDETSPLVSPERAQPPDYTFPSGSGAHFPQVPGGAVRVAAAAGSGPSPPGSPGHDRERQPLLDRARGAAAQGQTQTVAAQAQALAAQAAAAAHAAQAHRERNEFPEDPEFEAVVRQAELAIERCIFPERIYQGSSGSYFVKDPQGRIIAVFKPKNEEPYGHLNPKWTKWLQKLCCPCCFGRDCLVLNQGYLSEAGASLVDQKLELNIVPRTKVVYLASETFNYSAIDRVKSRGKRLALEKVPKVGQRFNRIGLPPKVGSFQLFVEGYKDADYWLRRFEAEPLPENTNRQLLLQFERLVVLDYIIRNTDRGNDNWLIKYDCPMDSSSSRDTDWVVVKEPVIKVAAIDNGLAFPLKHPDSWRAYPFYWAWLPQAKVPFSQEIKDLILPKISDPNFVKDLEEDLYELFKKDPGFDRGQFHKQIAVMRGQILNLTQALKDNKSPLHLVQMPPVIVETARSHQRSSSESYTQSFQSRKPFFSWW
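Compounds are screened against recombinant PI4K2A using PI as substrate and ATP, the latter dispensed at 300 microM. Reactions run one hour at ambient temperature before ADP-Glo detection; full inhibition defined by wells lacking enzyme.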
Giardia kill – Small Molecules that selectively kill Giardia lamblia: qHTS | Giardia lamblia trophozoite viability | 0.15% of 340,000 active | AID 540267, 2011 | activity change, % at 7.66 µM, hits read low; in the data active = activity change below about -80%; inconclusive = between about -30% and that limit;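 note: parasites exposed to compound for two days anaerobically before the ATP read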
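Giardia trophozoites, 100 cells per well, were exposed to compounds for 48 hrs at 37 deg C under anaerobic conditions; viability was then read as ATP content by bioluminescence after 15-30 min at room temperature.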
KB-3-1 tox – qHTS assay for MDR1-selective chemotherapeutics: Primary screen using the parental adenocarcinoma cell KB-3-1; KB-3-1 viability, CellTiter-Glo ATP luminescence, 72 h; Potency, µM (top dose mostly 46.1 µM), most hits filed as cytotoxic; 1.4% of 400,000 active; AID 1347075, 2019; note: potency is the fitted concentration of half-maximal effect; nearly all actives have a fitted effect of over 60% in size
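Luminescent ATP read-out (CellTiter-Glo) measures survival of drug-naive KB-3-1 cells after 72 h compound exposure at 37 °C. Titration series was screened from lowest to highest concentration, with DMSO vehicle plates as background controls.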
An asterisk follows results filed as active; ! = not confirmed by another sample. Only some compounds are listed: those with a hit (about 5.7% of all), similar ones and a draw of the others. Unless noted, calls come from the whole dose curve; as a rule, active = well fitted curve in the direction sought with a large enough effect; inconclusive = small, poorly fitted or top-dose-only effect, or another doubt; inactive = no such curve, though single readings can be large; an effect the other way counts as inactive or inconclusive. Unless noted, % is set by controls: 0 for no effect and ±100 for the full control effect.

How did CN1CCN(S(=O)(=O)c2ccc(N(C)Cc3c(F)cccc3Cl)nc2)CC1 do in these assays?
A549 tox: 1.9%; Nrf2 inh: 14.1%; KB-V1 MDR tox: inactive; PI4K2A inh: -9.2; Giardia kill: 6.9; KB-3-1 tox: inactive

Results for CCc1cc(=O)oc2c(C)c(OS(C)(=O)=O)ccc12 ?
A549 tox: 3.1%; Nrf2 inh: 1.5%; KB-V1 MDR tox: 4.11µM*; PI4K2A inh: 0.8; Giardia kill: 0.5; KB-3-1 tox: inactive

How did COc1ccc(-c2ccc(-c3nc4ccc(C)cn4c3NC3CCCCC3)cc2OC)cc1 do in these assays?
A549 tox: inconclusive; Nrf2 inh: inconclusive; KB-V1 MDR tox: 16.4µM*!; PI4K2A inh: -1.4; Giardia kill: 8.2; KB-3-1 tox: inconclusive

How did O=C(c1ccc(Cl)c(S(=O)(=O)N2CCCCC2)c1)N1CCCCC1 do in these assays?
A549 tox: -1.0%; Nrf2 inh: 15.5%; KB-V1 MDR tox: inactive; PI4K2A inh: 3.3; Giardia kill: -1.1; KB-3-1 tox: inactive

Results for COc1ccccc1N1CCN(Cc2ccco2)CC1 ?
A549 tox: -4.1%; Nrf2 inh: 0.1%; KB-V1 MDR tox: inactive; PI4K2A inh: 1.9; Giardia kill: 4.2; KB-3-1 tox: inactive

How did C=C(C)C1CC=C(C)/C(=N\NC(=S)Nc2ccc(C)cc2)C1 (stereo not drawn) do in these assays?
A549 tox: 8.7%; Nrf2 inh: 14.3%; KB-V1 MDR tox: 16.4µM*; PI4K2A inh: 1.5; Giardia kill: -5.0; KB-3-1 tox: inconclusive

How did CN1CC(c2ccccc2)C2(SC(=S)N(Cc3ccco3)C2=O)C12C(=O)Nc1ccccc12 (stereo not drawn) do in these assays?
A549 tox: inconclusive; Nrf2 inh: 11.6µM*; KB-V1 MDR tox: inconclusive; PI4K2A inh: 4.0; Giardia kill: -0.2; KB-3-1 tox: 20.6µM*

What do the screens show for `CCCCN(C)S(=O)(=O)c1ccc(C(=O)Nc2nnc(CSC)o2)cc1`?
A549 tox: -20.1%; Nrf2 inh: 10µM*; KB-V1 MDR tox: inconclusive; PI4K2A inh: 1.3; Giardia kill: -19.0; KB-3-1 tox: inconclusive

How did CN(C)c1ccc(/C=C/c2nccc3ccccc23)cc1 do in these assays?
KB-V1 MDR tox: inactive; KB-3-1 tox: inactive

What do the screens show for `CCCCNS(=O)(=O)CC1NCc2ccc(C)cc21` (stereo not drawn)?
PI4K2A inh: -3.7

What do the screens show for `O=C(Nc1ccc2c(c1)OCCO2)C(CCc1ccccc1)N(Cc1ccccc1)Cc1ccccc1` (stereo not drawn)?
KB-V1 MDR tox: inactive; PI4K2A inh: 2.0; KB-3-1 tox: inactive

Results for CCc1ccccc1NC(=O)CN(C)C(=O)CSc1nnc(Nc2cccc(C)c2C)s1 ?
A549 tox: 0.1%; Nrf2 inh: -7.5%; KB-V1 MDR tox: 18.4µM*; PI4K2A inh: 2.8; Giardia kill: -29.1; KB-3-1 tox: inactive

What do the screens show for `CC1Cc2ccccc2N1S(=O)(=O)c1ccc2c(c1)n(C)c(=O)c(=O)n2C` (stereo not drawn)?
A549 tox: 6.3%; Nrf2 inh: -14.6%; KB-V1 MDR tox: 16.4µM*; PI4K2A inh: 2.0; Giardia kill: -0.3; KB-3-1 tox: inactive

What do the screens show for `CCc1ccc(OC)c(S(=O)(=O)Nc2ccc(Cc3ccncc3)cc2)c1`?
A549 tox: -22.6%; Nrf2 inh: 18.4µM*; KB-V1 MDR tox: inconclusive; PI4K2A inh: 10.8; Giardia kill: 1.5; KB-3-1 tox: inconclusive

Results for CCc1ccc(-n2c(=O)c3sc4ccccc4c3n(Cc3cccc(F)c3)c2=O)cc1 ?
A549 tox: 7.8%; Nrf2 inh: 7.8%; KB-V1 MDR tox: inactive; PI4K2A inh: 5.9; KB-3-1 tox: inactive

How did COc1cc(/C=C/c2[nH]c(=O)[nH]c(=O)c2[N+](=O)[O-])cc([N+](=O)[O-])c1O do in these assays?
A549 tox: 16.4µM*; Nrf2 inh: 3.2%; KB-V1 MDR tox: inactive; PI4K2A inh: -20.1; Giardia kill: 5.1; KB-3-1 tox: inactive

How did CC1(C)CC2CN(Cc3ccccc3)S(=O)(=O)N2C1 (stereo not drawn) do in these assays?
PI4K2A inh: -3.4

What do the screens show for `CCOC(=O)N1CCN(Cc2nc(N)nc(Nc3ccc(Oc4ccccc4)cc3)n2)CC1`?
A549 tox: -3.7%; KB-V1 MDR tox: 13µM*; PI4K2A inh: 8.4; Giardia kill: 7.7; KB-3-1 tox: inactive

How did O=C(c1ccccc1)c1c2c(cc3sc4ccccc4[n+]13)-c1cccc3cccc-2c13 do in these assays?
A549 tox: 16.4µM*; Nrf2 inh: 20.6µM*; KB-V1 MDR tox: inconclusive; PI4K2A inh: -12.8; Giardia kill: 0.4; KB-3-1 tox: 20.6µM*

Results for CC(C)CN1CN2Cc3cc(F)ccc3C2CS1(=O)=O (stereo not drawn) ?
PI4K2A inh: -1.6

How did Cc1ccc(S(=O)(=O)NC(Cc2ccccc2)C(=O)NN)cc1 (stereo not drawn) do in these assays?
A549 tox: 2.2%; Nrf2 inh: -1.8%; KB-V1 MDR tox: inactive; PI4K2A inh: 0.9; Giardia kill: 0.8; KB-3-1 tox: inactive

Results for CCc1nc(N2CCN(C(=O)CCCl)CC2)c2c3c(sc2n1)CCCC3 ?
KB-V1 MDR tox: inactive; PI4K2A inh: -1.4; KB-3-1 tox: inactive

What do the screens show for `COc1cc2c(cc1NC(=O)CSc1nnc(-c3ccccc3C)n1Cc1ccco1)oc1ccccc12`?
PI4K2A inh: -8.3

How did O=C(Nc1cccnc1)c1cccc(S(=O)(=O)N2CCc3ccccc32)c1 do in these assays?
A549 tox: -2.8%; Nrf2 inh: inconclusive; KB-V1 MDR tox: 10.3µM*; PI4K2A inh: 0.3; Giardia kill: 6.5; KB-3-1 tox: inconclusive

How did Cc1ccc(-n2nnnc2SCn2nnc3ccccc3c2=O)c(C)c1 do in these assays?
A549 tox: inconclusive; Nrf2 inh: 9.2µM*; KB-V1 MDR tox: inconclusive; PI4K2A inh: -11.1; Giardia kill: -8.6; KB-3-1 tox: inconclusive

What do the screens show for `c1ccc(-c2cccc(-c3ccccn3)n2)nc1`?
A549 tox: inconclusive; Nrf2 inh: inconclusive; KB-V1 MDR tox: 1.84µM*; PI4K2A inh: -8.8; Giardia kill: -4.2; KB-3-1 tox: inconclusive

How did CCOC(=O)c1ccc2c(c1)N(Cc1ccc(F)cc1Cl)C(=O)c1ccccc1S2 do in these assays?
A549 tox: 3.9%; PI4K2A inh: -4.6

How did Cc1cccc(N(C)S(=O)(=O)c2nnc(NC(=O)C(C)Oc3ccccc3)s2)c1 (stereo not drawn) do in these assays?
A549 tox: 17.1%; Nrf2 inh: 26.9%; PI4K2A inh: -0.8
